# Measured values reported in PubChem BioAssay (NCATS).
# Records with an inconclusive call do not appear. Unmarked numbers belong to inactive results. The source made the active and inactive calls. Calls follow the shape of the dose curve; as a rule, active = well fitted cell-killing curve with a large enough effect; inconclusive = small, poorly fitted or top-dose-only effect, or effect the other way; inactive = no such curve, though single readings can be large or run the other way.
# Experiment: Quantitative High-Throughput drug screen in 47 multiple myeloma cell lines against the NCATS MIPE library collection: INA6_PLB cell viability assay (AID 1918965; also: nearly all actives have a fitted effect of over 55% in size)
# Conditions: INA6 myeloma viability, CellTiter-Glo ATP luminescence, 48 h; series mostly up to 45.8 µM; viability (% of control): at the top concentration
# Excerpt: PI: Beverly A. Mock Ph.D.
# Laboratory of Cancer Biology and Genetics,
# Center for Cancer Research, National Cancer Institute,
# National Institute of Health, Bethesda, Maryland
# Drug resistance and disease progression are common in multiple myeloma (MM) patients, underscoring the need for new therapeutic combinations. […] We hypothesized that effective combinations would reduce MYC expression and enhance p16 activity. […] These preclinical data identify potentially useful drug combinations for evaluation in drug-resistant MM and reveal potential mechanisms of combined drug sensitivity.
# Described herein is the primary MIPE qHTS used to cherrypick compounds. Validated compounds were then further tested for potential synergistic activiy.
# [1] Peat TJ, Gaikwad SM, Dubois W, Gyabaah-Kessie N, Zhang S, Gorjifard S, Phyo Z, Andres M, Hughitt VK, Simpson RM, Miller MA, Girvin AT, Taylor A, Williams D, D'Antonio N, Zhang Y, Rajagopalan A, Flietner E, Wilson K, Zhang X, Shinn P, Klumpp-Thomas C, McKnight C, Itkin Z, Chen L, Kazandijian D, Zhang J, Michalowski AM, Simmons JK, Keats J, Thomas CJ, Mock BA. Drug combinations identified by high-throughput screening promote cell cycle transition and upregulate Smad pathways in myeloma. Cancer Lett. 2023 Aug 1;568:216284. doi: 10.1016/j.canlet.2023.216284. Epub 2023 Jun 24. PMID: 37356470; PMCID: PMC10408729.
# SEQUENCE No. (e.g., 1, 2, 3, etc.); […] (e.g., Cells, Incubation, Reagent, etc.); VALUE and DESCRIPTION.
# 1; Cells; 5 uL; white, solid bottom 1536-well Greiner assay plate.
# 2; Compounds; 23 nL; Kalypsis pin tool (Wako USA) equipped with a 1536-well pin head to transfer to the assay plates.
# 3; Incubation; 48 hours; 37C incubation.
# 4; Reagent;5uL; CellTiter Glo (Promega).
# 5; Detector; 425V; Luminescence; Viewlux PerkinElmer.
# NOTES (numbers refer to Sequence numbers above)
# 1. The cell-based screening methods employed in this study were like those previously published. Briefly, the corresponding myeloma cell lines were screened in 1,536-well plates with 500 cells, 5-uL per well for inhibition of cell viability (assessed by measuring ATP levels with CellTiterGlo).
# 2. NCATS MIPE 4.0 library of approved and investigational drugs were added using the Kalypsis pin tool. Wells treated with DMSO only for 100% viability and media only wells for 0% viability were used as controls.
# 3. The assay plates were covered and incubated for 48 hours in a 37C, 5% CO2 incubator with controlled humidity.
# 4. After 48 hours, CellTilter-GloTM luminescent substrate mix (Promega) reagent was added to the assay plate and plates we incubated for 5 min at room temperature.
# 5. Signal was measured as median relative luminescence units on a ViewLux (PerkinElmer) multiplate reader.
# [1] Heske CM, Davis MI, Baumgart JT, Wilson K, Gormally MV, Chen L, Zhang X, Ceribelli M, Duveau DY, Guha R, Ferrer M, Arnaldez FI, Ji J, Tran HL, Zhang Y, Mendoza A, Helman LJ, Thomas CJ. Matrix Screen Identifies Synergistic Combination of PARP Inhibitors and Nicotinamide Phosphoribosyltransferase (NAMPT) Inhibitors in Ewing Sarcoma. Clin Cancer Res. 2017 Dec 1;23(23):7301-7311. doi: 10.1158/1078-0432.CCR-17-1121. Epub 2017 Sep 12. PMID: 28899971; PMCID: PMC6636827.
# Potency is read from the fitted curve at half-maximal effect.
Structure (SMILES),Potency,viability (% of control)
Nc1nc(Cl)nc2c1ncn2[C@@H]1O[C@H](CO)[C@@H](O)[C@H]1F,0.0148 µM (active),–
CN(C)CCOc1ccc(C(=C(CCCl)c2ccccc2)c2ccccc2)cc1,4.18 µM (active),–
O=C(Nc1ccc(OC(F)(F)F)cc1)c1sccc1NCc1ccnc2ccccc12,18.7 µM (active),–
CN(C)CCN(Cc1ccc(Cl)cc1)c1ccccn1,20.9 µM (active),–
CC[C@H](C)C(=O)O[C@H]1C[C@H](O)C=C2C=C[C@H](C)[C@H](CC[C@@H](O)C[C@@H](O)CC(=O)O)[C@H]21,–,124%
O=c1cc(-c2ccc(O)c(O)c2)oc2cc(O)cc(O)c12,26.4 µM (active),–
O=C(O)c1ccc(O)c2ncc(N3CCOCC3)cc12,–,154%
Oc1ccc(C=Cc2cc(O)cc(O)c2)cc1,16.6 µM (active),–
CCNC(=O)CCCC=CC[C@@H]1[C@H](C=CC(O)CCc2ccccc2)[C@@H](O)C[C@@H]1O (stereo not given in full),–,145%
CN(C)c1ccc(-c2nc3ncc(Cl)c(N4CCN(CC(=O)Nc5nccs5)CC4)c3[nH]2)cc1,2.64 µM (active),–
O=C(CCCN1CCN(c2ccc(F)cc2)CC1)NC1c2ccccc2CSc2ccccc21 (stereo not given),4.69 µM (active),–
CC(C)n1c(C=C[C@H](O)C[C@H](O)CC(=O)O)c(-c2ccc(F)cc2)c2ccccc21,10.5 µM (active),–
Cc1ccccc1C(C(=O)NC1CCCCC1)N(C(=O)CNc1ccc(C#N)cc1)c1cccc(F)c1 (stereo not given),–,178%
CN1C(=O)C(Cc2c[nH]c3ccccc23)NC1=S (stereo not given),–,154%
COc1ccc2cc1Oc1ccc(cc1)C[C@H]1c3cc(c(OC)cc3CCN1C)Oc1c(OC)c(OC)cc3c1[C@H](C2)N(C)CC3,18.7 µM (active),–
c1cc(OCCN2CCCCC2)cc(-c2n[nH]c3ccc(-c4ncn[nH]4)cc23)c1,6.62 µM (active),–
C[C@@H]1CCO[C@H]2Cn3cc(C(=O)NCc4ccc(F)cc4F)c(=O)c(O)c3C(=O)N12,20.9 µM (active),–
CC(O)=C(C#N)C(=O)Nc1ccc(C(F)(F)F)cc1,26.4 µM (active),–
COc1cc2nc(-c3cc(F)ccc3O)nc(N[C@@H]3CNC[C@@H]3C(C)(C)O)c2cc1OC,0.001 µM (active),–
Clc1ccc(C2(c3ccc(-c4cn[nH]c4)cc3)CCNCC2)cc1,5.9 µM (active),–

Structure (SMILES),Potency,viability (% of control)
CN1CCC[C@H]1CCO[C@](C)(c1ccccc1)c1ccc(Cl)cc1,18.7 µM (active),–
C=C1[C@H](n2cnc3c(=O)[nH]c(N)nc32)C[C@H](O)[C@H]1CO,11.8 µM (active),–
CN1CCN(c2ncc(-c3cc(Cl)cc(Cl)c3Cl)c(N)n2)CC1,13.2 µM (active),–
C=C1c2cccc(O)c2C(O)=C2C(=O)[C@@]3(O)C(O)=C(C(N)=O)C(=O)[C@@H](N(C)C)[C@@H]3[C@@H](O)[C@H]12,13.2 µM (active),–
Nc1ncnc2c1ncn2[C@@H]1O[C@H](CO)[C@@H](O)[C@@H]1O,3.32 µM (active),–
CN1CCN2c3ncccc3Cc3ccccc3C2C1 (stereo not given),–,125%
CCC(=C(c1ccc(O)cc1)c1ccc(OCCNC)cc1)c1ccccc1,2.64 µM (active),–
CN(C)CCCNC(=O)c1ccc(-c2cc(O)c3ncccc3c2)cc1,20.9 µM (active),–
C[C@]12CC[C@@H]3c4ccc(O)cc4CC[C@H]3[C@H]1[C@@H](O)[C@@H](O)[C@H]2O,–,156%
CC=C(C(=CC)c1ccc(O)cc1)c1ccc(O)cc1,16.6 µM (active),–
CN[C@H]1[C@@H](O[C@@H]2[C@H](O[C@@H]3[C@@H](O)[C@@H](O)[C@@H](N=C(N)N)[C@@H](O)[C@@H]3N=C(N)N)O[C@H](C)[C@@]2(O)C=O)O[C@@H](CO)[C@@H](O)[C@H]1O,–,144% [at 15.3 µM]
CC(=O)NCCC(=O)N[C@@H](CCC(N)=O)C(=O)N[C@@H](CO)C(=O)N[C@@H](CCC(N)=O)C(=O)N[C@@H](CCC(N)=O)C(=O)N[C@H](C(=O)N[C@@H](Cc1ccccc1)C(=O)N[C@]1(C)CCCCCCC=CCCC[C@@](C)(C(=O)N[C@@H](CCC(N)=O)C(=O)N[C@@H](CC(N)=O)C(N)=O)NC(=O)[C@H](CC(C)C)NC(=O)[C@H](CC(C)C)NC(=O)[C@@H](CCCNC(=N)N)NC(=O)[C@H](Cc2c[nH]c3ccccc23)NC(=O)[C@H](CC(C)C)NC(=O)[C@H](CC(N)=O)NC1=O)[C@H](C)O,20.9 µM (active),–
N#CC(=C1Nc2ccccc2S1)c1ccnc(OCc2ccc(CN3CCOCC3)cc2)n1,5.26 µM (active),–
CCCCC(C)(C)[C@H](O)C=C[C@H]1[C@H](O)CC(=O)[C@H]1CC=CCCCC(=O)O,23.5 µM (active),–
CCOC(=O)N1CCN([N+]([O-])=NOc2cc(ON=[N+]([O-])N3CCN(C(=O)OCC)CC3)c([N+](=O)[O-])cc2[N+](=O)[O-])CC1,2.35 µM (active),–
NS(=O)(=O)c1cc(Cl)c(Cl)c(S(N)(=O)=O)c1,–,169%
O=C(Nc1ccccc1)Nc1ccc(-c2ccc(C(=O)[C@H]3CCC[C@H]3C(=O)O)cc2)cc1,–,164%
Cc1ccc2c(=O)c3cccc(CC(=O)O)c3oc2c1C,23.5 µM (active),–
CCC[C@H](Nc1nc(-c2ccc(NC(=O)NCC)c(OC)c2)ncc1C)c1cccnc1,0.001 µM (active),–
CCn1c(-c2nonc2N)nc2cncc(CNC3CCNCC3)c21,5.9 µM (active),–
